{
  "source": "PubChem BioAssay AID743171",
  "about": "(National Center for Advancing Translational Sciences (NCATS), 2013)",
  "note": "Where “and” joins values, the source holds several entries; their conditions need not be identical. Identical values can stand only once. Results filed as inconclusive are left out. Calls of active or inactive are those of the source. Calls come from the whole dose curve; as a rule, active = well fitted inhibition curve with a large enough effect; inconclusive = small, poorly fitted or top-dose-only effect; inactive = flat fitted curve, though single readings scatter.",
  "data": [
    {"target": "15-hydroxyprostaglandin dehydrogenase [NAD(+)] (Homo sapiens) (UniProt P15428)", "sequence (P15428 whole entry, looked up)": "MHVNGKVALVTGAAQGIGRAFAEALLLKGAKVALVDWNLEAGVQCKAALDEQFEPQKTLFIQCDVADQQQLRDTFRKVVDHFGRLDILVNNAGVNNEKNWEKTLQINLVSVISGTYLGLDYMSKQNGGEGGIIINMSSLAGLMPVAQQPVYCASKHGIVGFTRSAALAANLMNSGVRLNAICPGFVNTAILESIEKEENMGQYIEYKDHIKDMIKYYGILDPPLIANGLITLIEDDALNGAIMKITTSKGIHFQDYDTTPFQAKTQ", "test": "Extended Characterization of HPGD Inhibitors: Activity in Primary Assay (HPGD)", "conditions": "recombinant HPGD, NADH fluorescence, PGE2 substrate", "source_text": "The central role of HPGD is to inactivate prostaglandins such as prostaglandin E2 (PGE2) or prostaglandin D2 (PGD2). These prostaglandins are involved in a number of processes, including inflammation, differentiation, and cellular signaling, which makes HPGD an important target for pharmacological intervention. Inhibition of 15-PGDH (HPGD) activity was screened by utilizing prostaglandin as an electron donor and NAD+ as an electron acceptor/cofactor. An increase in the fluorescence intensity due to conversion of NAD+ to NADH was used to measure the enzyme activity. All compounds were screened using a qHTS approach, where compounds are assayed using at least seven concentrations to generate concentration-response curves for every compound. Briefly, qHTS uses an inter-plate dilution method where the first plate contains the highest concentration of a set of compounds in DMSO, while subsequent plates contain the same compounds in the same well locations, but at successive lower concentrations. NIH Chemical Genomics Center [NCGC] NIH Molecular Libraries Probe Centers Network [MLPCN] MLPCN Grant: MH084681 Assay Submitter (PI): Structural Genomics Consortium\nThree uL of enzyme (20 nM final concentration) were dispensed to 1536-well Greiner black solid bottom plates. Compounds (23 nL) were transferred via Kalypsys PinTool. The plates were incubated for 15 min at room temperature, and then 1 uL of substrate/cofactor solution (Substrate/cofactor solution: 1 mM NAD+ and 30 uM prostaglandin (Sigma, prostaglandin E2, #P5640)) were added to start the reaction. The plates were immediately transferred to and read 4 times every 30 seconds on a ViewLux High-throughput CCD imager (Perkin-Elmer) using 340 nm excitation and 450 nm emission fluorescence protocol. The fluorescence intensity difference between the last and the first time points, normalized against controls, was used to compute reaction progress.", "values": [
      {"smiles": "COc1ccc(-n2c(C)cc(-c3nnc4n3CCCCC4)c2C)cc1", "Potency": "85.7 nM (active)"},
      {"smiles": "Cc1cc(-c2nnc3n2CCCCC3)c(C)n1-c1ccc(Cl)cc1", "Potency": "38.3 nM (active)"},
      {"smiles": "Cc1cc(-c2nnc3n2CCCCC3)c(C)n1-c1cccnc1", "Potency": "271 nM (active)"},
      {"smiles": "Cc1cc(-c2nnc3n2CCCCC3)c(C)n1-c1ccc(C(C)(C)C)cc1", "Potency": "85.7 nM (active) and 136 nM (active)"},
      {"smiles": "Cc1cccc(-n2cnc3cc(C(=O)N4CCCC(C)C4)ccc32)c1", "note": "(stereo not given)", "Potency": "21.5 nM (active)"}
    ]}
  ]
}
